High-throughput results deposited in PubChem BioAssay by several laboratories.
ALR H2O2 inh: inhibitors of human sulfhydryl oxidase ALR | P55789 | purified ALR, DTT oxidation, H2O2 HRP-luminol luminescence | inhibition, % (test concentration not listed) | hit rate 3.8% among 290,000 | AID 485317;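 active means mean replicate inhibition above about 79%, with every replicate also reaching it, limit read from the data; inconclusive means only one of the two criteria met; inactive means mean below limit and not every replicate reaching it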
Target sequence (P55789 whole entry, looked up): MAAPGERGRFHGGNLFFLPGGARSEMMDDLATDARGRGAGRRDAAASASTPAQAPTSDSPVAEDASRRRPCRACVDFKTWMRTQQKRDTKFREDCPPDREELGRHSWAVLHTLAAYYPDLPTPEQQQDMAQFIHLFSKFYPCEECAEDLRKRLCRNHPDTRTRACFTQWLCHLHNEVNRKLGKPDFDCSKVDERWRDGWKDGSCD
Calb FLC: C. albicans growth modulation with fluconazole. hit rate 0.57% among 300,000. growth inhibition, % (concentration not given with the values). C. albicans CaCi-2 (fluconazole-resistant clinical isolate) + fluconazole, Alamar Blue growth, 48 h;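 active means growth inhibition above about 58% in most replicates, limit read from the data, passing the limit was not always enough; inconclusive means exactly half the replicates above a set limit; inactive means most replicates below a set limit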;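 further: all wells also contain fluconazole at 8 µg/ml as a sub-toxic cotreatment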
CSC inhib: blocks cancer stem cells; inhibition, % at 7.5 µM; hit rate 1.1% among 300,000; AID 2717; cancer stem cell-like cells viability, luminescence; in the data active means inhibition above about 75%; inconclusive means no clear call, values can overlap the other calls; tested in HMLE shEcad cells
PP5 inh: PP5 (human) phosphatase inhibition | P53041 | purified PP5c, OMFP substrate fluorescence | inhibition, % at 6.7 µM | hit rate 0.18% among 320,000 | AID 1987;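 active means inhibition above the campaign's mean inhibition across all tested compounds plus 3 SD, cut at about 9.5% in these data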
PP1 inh: counter-screen for PP5 inhibitors: inhibitors of human PP1-alpha | hit rate 0.9% among 320,000 | purified PP1alpha, OMFP fluorescence | P62136 | inhibition, % at 6.7 µM;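 active means inhibition above the mean inhibition of all tested compounds plus 3 SD, computed separately for each screening campaign, cut at about 15% in these data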
Target sequence (P62136 whole entry, looked up): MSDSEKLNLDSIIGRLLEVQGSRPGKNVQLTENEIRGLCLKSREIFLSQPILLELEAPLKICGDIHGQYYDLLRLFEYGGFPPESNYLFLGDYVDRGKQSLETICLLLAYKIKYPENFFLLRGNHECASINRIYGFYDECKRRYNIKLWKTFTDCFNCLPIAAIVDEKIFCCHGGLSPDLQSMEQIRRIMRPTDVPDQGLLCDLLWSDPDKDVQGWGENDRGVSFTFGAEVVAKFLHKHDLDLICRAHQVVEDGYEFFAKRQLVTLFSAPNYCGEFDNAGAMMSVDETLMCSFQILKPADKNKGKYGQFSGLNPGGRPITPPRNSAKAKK
PP1 inh confirm: confirmation of human PP1 phosphatase inhibitors; shares compounds with PP1 inh; purified PP1alpha, OMFP substrate fluorescence; inhibition, % at 6.7 µM; hit rate 52% among 1,900; AID 2358;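 active means mean PP1 inhibition above a set limit taken from the earlier primary screen, cut at about 15% in these data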
PP5 inh counter: inhibits human PP5 phosphatase in PP1 counter-screen; shares compounds with PP1 inh; purified PP5c, OMFP fluorescence; inhibition, % at 6.7 µM; hit rate 4% among 1,900; AID 2360;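 active means mean PP5 inhibition over triplicate wells above about 9.5% taken from the earlier PP1 screen, limit read from the data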
Numbers stand for hits; . = inactive; ? = inconclusive; / = no result shown. An excerpt weighted towards active compounds, which were near 5.4% of everything screened.

SMILES	ALR H2O2 inh	Calb FLC	CSC inhib	PP5 inh	PP1 inh	PP1 inh confirm	PP5 inh counter
NC(=S)N/N=C/c1ccccc1O	.	.	.	.	.	/	/
COc1ccc(-c2c[n+]3c4n2CCCCC4=C(c2ccccc2)C3)cc1	/	.	/	.	18.3	.	.
CCCCCCSc1cc(-c2nc3cc(C)ccn3c2NCCCC)ccc1OC	/	.	77	.	26	.	.
CN(C)c1ccc(C2CNC(c3ccc(Cl)c([N+](=O)[O-])c3)c3[nH]c4ccccc4c32)cc1 (stereo not drawn)	.	.	/	.	21	17	.
CCOC(=O)c1sc(N2N=C(C)/C(=C\c3ccc(OCC(=O)OC)cc3)C2=O)nc1C	/	.	.	.	24	.	.
O=c1[nH]c(/C(Cl)=C/c2c(F)cccc2Cl)nc2cc(Cl)ccc12	.	.	.	.	.	/	/
ClC(Cl)(Cl)c1nc(N/N=C/c2ccncc2)c2ccccc2n1	.	.	.	.	22	18	.
CCCCOC(=O)c1ccc(NC(=O)COC(=O)c2ccc3ncsc3c2)cc1	.	/	.	.	.	/	/
O=C(NCCCn1cccn1)C1CCC(=O)N(Cc2ccccc2F)C1 (stereo not drawn)	.	.	.	.	.	/	/
CCC(OC(=O)CN1C(=O)C(=O)c2ccccc21)C(=O)Nc1ccc(S(N)(=O)=O)cc1 (stereo not drawn)	.	.	.	.	.	/	/
N=c1c(C(=O)NC2CCCCC2)cc2c(=O)n3ccccc3nc2n1CC1CCCO1 (stereo not drawn)	.	.	/	.	.	/	/
Cc1onc(-c2ccccc2)c1C(=O)NC(=S)NNC(=O)c1cc(-c2ccc(F)cc2)n[nH]1	.	.	.	.	29	22	.
O=C(CCC1COc2ccccc2O1)NC1CCCCC1 (stereo not drawn)	.	.	/	.	.	/	/
CCOc1cc(/C=C2\SC(=Nc3ccc(CC)cc3)NC2=O)ccc1OCC(=O)O	/	.	.	.	21.7	.	.
O=C(O)c1ccc2ncsc2c1	?	.	.	.	19	37	.
Cc1onc(-c2ccccc2)c1C(=O)NNC(=S)NC(=O)/C=C/c1cccs1	.	.	.	.	19	.	.
Cc1ccc(S(=O)(=O)Cn2nnnc2C(CC(C)C)N2CCC(C(N)=O)CC2)cc1 (stereo not drawn)	.	.	.	.	.	/	/
O=C(Cn1cnc2sc(-c3ccccc3)cc2c1=O)NCc1ccco1	.	/	.	.	22	19	.
Cc1ccc(-c2csc(Cc3nc(-c4ccc5c(c4)CCC(=O)N5)cs3)n2)cc1	.	.	.	.	36.1	16.3	.
Nc1cc(=O)[nH]c(SCC(=O)N2N=C(c3ccc4ccccc4c3)CC2c2ccccc2)n1 (stereo not drawn)	.	.	.	.	21	.	.
CCOc1ccc(NC(=O)CSc2ccccc2N)cc1	/	.	.	.	.	/	/
CCN(CC)CCn1c2c(c(SCC(=O)Nc3cccc(C(C)=O)c3)nc1=O)CCCC2	/	.	/	/	/	/	/
CCc1sc(NC(C)=O)nc1-c1ccccc1	.	?	.	.	.	/	/
COc1cnc(-c2ccccn2)nc1Oc1cccc(C(F)(F)F)c1	.	.	.	.	46	46	.
O=C1c2cccc3c(Cl)ccc(c23)C(=O)N1O	.	.	.	.	38.3	29.9	.
SMILES	ALR H2O2 inh	Calb FLC	CSC inhib	PP5 inh	PP1 inh	PP1 inh confirm	PP5 inh counter
CSCCC(NC(=O)COc1ccccc1)C(=O)N(C)CC(=O)Nc1c(C)cccc1C (stereo not drawn)	.	.	.	.	21	.	.
O=[N+]([O-])c1ccc(S(=O)(=O)NCCN2CCOCC2)cc1	.	.	.	.	.	/	/
COc1ccc(CCNC(=O)c2ccc3c(=O)n(Cc4ccco4)c(=S)[nH]c3c2)cc1OC	.	.	.	.	.	/	/
O=C(O)c1cc(-c2cccs2)nn1-c1ccc(F)cc1	.	.	.	.	19	18	.
Cc1ccc(S(=O)(=O)N2[C@@H](c3ccc(F)cc3)C(C(=O)O)=CC[C@H]2c2ccc(C(C)C)cc2)cc1	.	/	.	.	19	.	.
CCC1CN(C)C2Cc3c([nH]c4ccccc34)C(=O)CC1C2C(=O)OC (stereo not drawn)	.	.	.	.	.	/	/
CC(C)(C)[C@H]1COC(=O)[C@@H](Cc2ccc(F)cc2)C/C=C\C[C@@H](CC(=O)N[C@@H](CO)Cc2ccccc2)C(=O)N1	.	/	.	/	/	/	/
O=C(/C=C/c1cccs1)NC(=S)NNC(=O)Cc1cccs1	.	.	.	.	25	24	.
COc1cccc(NC(=O)c2ccc3c(c2)CCCC3)c1	.	.	.	.	.	/	/
O=C(Nc1nc(-c2cccnc2)cs1)c1ccccc1Cl	.	.	.	.	20	23	.
O=C(Nc1ccc(F)c(Cl)c1)C1CCCC1	.	.	.	.	.	/	/
CC(Oc1ccccc1Cl)C(=O)Nc1ccc(S(=O)(=O)N2CCCC2)cc1 (stereo not drawn)	/	.	.	.	.	/	/
CC(CNC(=O)c1ccc(C#N)cc1)NC(=O)c1ccc(C#N)cc1 (stereo not drawn)	.	.	.	/	/	/	/
CCOC(=O)c1c(CSc2nc(C)cc(C)c2C#N)n(C)c2cc(Br)c(OC(C)=O)cc12	.	.	.	.	.	/	/
Cc1ccccc1Oc1nc(-c2ccccn2)nc2ccccc12	.	.	.	.	19.9	16.2	.
CC(Oc1ccc(Br)cc1)C(=O)Nc1nc(-c2ccccn2)cs1 (stereo not drawn)	.	.	89	.	31	32	.
CCc1ccc2nc(NC(=O)Cn3cnc4ccccc4c3=O)sc2c1	.	.	.	.	26	29	.
C=CCn1c(N)cc(=O)nc1SCC(=O)Nc1ccccc1C(N)=O	.	.	.	.	.	/	/
COc1ccc(C2CC(c3ccc(OC)cc3)n3nc(NC(=O)c4cccs4)nc3N2)cc1 (stereo not drawn)	.	.	.	.	18	.	.
COc1cnc(-c2ccccn2)nc1Oc1ccccc1	.	.	.	.	23	17	.
CCOc1ccc(C2C(C#N)=C(C)NC3=C2C(=O)c2ccccc23)cc1 (stereo not drawn)	.	.	.	.	.	/	/
